Test results published in the supplement of paper PMC11732987, “Enantioselective OTUD7B fragment discovery through chemoproteomics screening and high-throughput optimisation” (Communications Chemistry, 2025).
Unmarked numbers belong to inactive results.

Key:
Assay in all cases: log2 ratio of Biotin-Ahx-Ub-VS probe labelling (fragment/DMSO); higher = less target engagement (more negative = stronger competition), active = hit call of the paper (q ≤ 0.05, log2 ratio ≤ -1)
Conditions in all cases: compound concentration: 200 uM; treatment time: 3 h
[1] = target: T1, USP19 (UniProt O94966)
T1 sequence (whole entry): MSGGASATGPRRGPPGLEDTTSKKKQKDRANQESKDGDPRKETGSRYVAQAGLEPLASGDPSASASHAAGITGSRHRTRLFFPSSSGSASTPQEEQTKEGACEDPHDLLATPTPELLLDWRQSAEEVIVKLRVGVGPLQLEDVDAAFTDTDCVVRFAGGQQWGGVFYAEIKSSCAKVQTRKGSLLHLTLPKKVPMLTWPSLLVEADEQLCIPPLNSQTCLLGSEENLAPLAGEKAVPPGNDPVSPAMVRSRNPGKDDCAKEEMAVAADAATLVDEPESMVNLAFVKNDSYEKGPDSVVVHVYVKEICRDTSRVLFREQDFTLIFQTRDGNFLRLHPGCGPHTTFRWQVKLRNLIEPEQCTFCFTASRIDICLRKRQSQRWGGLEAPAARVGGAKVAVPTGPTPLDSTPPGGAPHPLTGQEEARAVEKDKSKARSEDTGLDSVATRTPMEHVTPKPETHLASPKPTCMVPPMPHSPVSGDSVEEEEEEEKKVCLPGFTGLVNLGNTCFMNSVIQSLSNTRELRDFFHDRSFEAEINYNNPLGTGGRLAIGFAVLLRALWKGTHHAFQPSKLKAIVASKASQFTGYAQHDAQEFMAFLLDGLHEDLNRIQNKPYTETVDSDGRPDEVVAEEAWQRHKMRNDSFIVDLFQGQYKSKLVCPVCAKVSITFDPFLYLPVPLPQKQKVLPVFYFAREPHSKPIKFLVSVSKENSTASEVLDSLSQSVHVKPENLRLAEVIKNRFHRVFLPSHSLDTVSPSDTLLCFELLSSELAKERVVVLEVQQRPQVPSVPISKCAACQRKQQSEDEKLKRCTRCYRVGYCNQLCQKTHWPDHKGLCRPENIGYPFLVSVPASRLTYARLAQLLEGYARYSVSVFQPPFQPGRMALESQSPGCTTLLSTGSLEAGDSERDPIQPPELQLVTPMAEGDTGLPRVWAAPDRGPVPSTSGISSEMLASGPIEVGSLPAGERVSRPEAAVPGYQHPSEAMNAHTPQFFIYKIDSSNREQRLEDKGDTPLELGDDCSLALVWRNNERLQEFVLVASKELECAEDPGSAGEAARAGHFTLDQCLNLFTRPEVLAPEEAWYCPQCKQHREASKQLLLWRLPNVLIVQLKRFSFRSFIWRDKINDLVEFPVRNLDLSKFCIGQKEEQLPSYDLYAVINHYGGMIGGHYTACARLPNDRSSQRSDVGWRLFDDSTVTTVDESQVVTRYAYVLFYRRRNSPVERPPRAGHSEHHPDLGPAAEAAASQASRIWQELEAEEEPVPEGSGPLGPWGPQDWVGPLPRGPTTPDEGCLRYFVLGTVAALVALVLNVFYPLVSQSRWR
Method in brief: (§1)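 Labelled DUBs from HEK293T lysate were NeutrAvidin-enriched, digested with LysC and trypsin, and run by diaPASEF LC-MS/MS. Before that, each 495 µg sample in Tris/CHAPS/IGEPAL buffer with protease inhibitors was treated in triplicate with fragment at 200 µM or vehicle for 3 h, then with Biotin-Ahx-Ub-VS at 0.5 µM final for 1 h. Values are average log2 ratios of fragment over vehicle by unpaired t-test, based on global-median-normalised Spectronaut label-free quantities from proteins with ≥2 unique peptides.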

[2] = target: T2, USP22 (UniProt Q9UPT9)
T2 sequence (whole entry): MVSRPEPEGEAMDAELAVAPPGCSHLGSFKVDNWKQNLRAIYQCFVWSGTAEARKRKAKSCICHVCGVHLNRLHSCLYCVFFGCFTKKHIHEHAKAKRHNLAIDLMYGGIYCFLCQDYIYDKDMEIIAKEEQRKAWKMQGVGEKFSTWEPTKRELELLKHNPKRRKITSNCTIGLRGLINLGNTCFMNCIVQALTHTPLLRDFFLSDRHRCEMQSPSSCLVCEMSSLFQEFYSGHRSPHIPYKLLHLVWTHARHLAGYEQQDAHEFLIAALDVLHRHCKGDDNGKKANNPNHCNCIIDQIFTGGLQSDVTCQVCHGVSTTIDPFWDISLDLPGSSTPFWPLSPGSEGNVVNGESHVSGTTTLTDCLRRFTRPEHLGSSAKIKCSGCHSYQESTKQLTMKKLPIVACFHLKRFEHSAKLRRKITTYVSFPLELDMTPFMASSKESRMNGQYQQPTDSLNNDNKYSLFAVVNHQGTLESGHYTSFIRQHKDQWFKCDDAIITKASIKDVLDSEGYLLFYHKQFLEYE
Method in brief: as §1

[3] = target: USP24 (UniProt Q9UPU5)
USP24, sequence (Q9UPU5 whole entry): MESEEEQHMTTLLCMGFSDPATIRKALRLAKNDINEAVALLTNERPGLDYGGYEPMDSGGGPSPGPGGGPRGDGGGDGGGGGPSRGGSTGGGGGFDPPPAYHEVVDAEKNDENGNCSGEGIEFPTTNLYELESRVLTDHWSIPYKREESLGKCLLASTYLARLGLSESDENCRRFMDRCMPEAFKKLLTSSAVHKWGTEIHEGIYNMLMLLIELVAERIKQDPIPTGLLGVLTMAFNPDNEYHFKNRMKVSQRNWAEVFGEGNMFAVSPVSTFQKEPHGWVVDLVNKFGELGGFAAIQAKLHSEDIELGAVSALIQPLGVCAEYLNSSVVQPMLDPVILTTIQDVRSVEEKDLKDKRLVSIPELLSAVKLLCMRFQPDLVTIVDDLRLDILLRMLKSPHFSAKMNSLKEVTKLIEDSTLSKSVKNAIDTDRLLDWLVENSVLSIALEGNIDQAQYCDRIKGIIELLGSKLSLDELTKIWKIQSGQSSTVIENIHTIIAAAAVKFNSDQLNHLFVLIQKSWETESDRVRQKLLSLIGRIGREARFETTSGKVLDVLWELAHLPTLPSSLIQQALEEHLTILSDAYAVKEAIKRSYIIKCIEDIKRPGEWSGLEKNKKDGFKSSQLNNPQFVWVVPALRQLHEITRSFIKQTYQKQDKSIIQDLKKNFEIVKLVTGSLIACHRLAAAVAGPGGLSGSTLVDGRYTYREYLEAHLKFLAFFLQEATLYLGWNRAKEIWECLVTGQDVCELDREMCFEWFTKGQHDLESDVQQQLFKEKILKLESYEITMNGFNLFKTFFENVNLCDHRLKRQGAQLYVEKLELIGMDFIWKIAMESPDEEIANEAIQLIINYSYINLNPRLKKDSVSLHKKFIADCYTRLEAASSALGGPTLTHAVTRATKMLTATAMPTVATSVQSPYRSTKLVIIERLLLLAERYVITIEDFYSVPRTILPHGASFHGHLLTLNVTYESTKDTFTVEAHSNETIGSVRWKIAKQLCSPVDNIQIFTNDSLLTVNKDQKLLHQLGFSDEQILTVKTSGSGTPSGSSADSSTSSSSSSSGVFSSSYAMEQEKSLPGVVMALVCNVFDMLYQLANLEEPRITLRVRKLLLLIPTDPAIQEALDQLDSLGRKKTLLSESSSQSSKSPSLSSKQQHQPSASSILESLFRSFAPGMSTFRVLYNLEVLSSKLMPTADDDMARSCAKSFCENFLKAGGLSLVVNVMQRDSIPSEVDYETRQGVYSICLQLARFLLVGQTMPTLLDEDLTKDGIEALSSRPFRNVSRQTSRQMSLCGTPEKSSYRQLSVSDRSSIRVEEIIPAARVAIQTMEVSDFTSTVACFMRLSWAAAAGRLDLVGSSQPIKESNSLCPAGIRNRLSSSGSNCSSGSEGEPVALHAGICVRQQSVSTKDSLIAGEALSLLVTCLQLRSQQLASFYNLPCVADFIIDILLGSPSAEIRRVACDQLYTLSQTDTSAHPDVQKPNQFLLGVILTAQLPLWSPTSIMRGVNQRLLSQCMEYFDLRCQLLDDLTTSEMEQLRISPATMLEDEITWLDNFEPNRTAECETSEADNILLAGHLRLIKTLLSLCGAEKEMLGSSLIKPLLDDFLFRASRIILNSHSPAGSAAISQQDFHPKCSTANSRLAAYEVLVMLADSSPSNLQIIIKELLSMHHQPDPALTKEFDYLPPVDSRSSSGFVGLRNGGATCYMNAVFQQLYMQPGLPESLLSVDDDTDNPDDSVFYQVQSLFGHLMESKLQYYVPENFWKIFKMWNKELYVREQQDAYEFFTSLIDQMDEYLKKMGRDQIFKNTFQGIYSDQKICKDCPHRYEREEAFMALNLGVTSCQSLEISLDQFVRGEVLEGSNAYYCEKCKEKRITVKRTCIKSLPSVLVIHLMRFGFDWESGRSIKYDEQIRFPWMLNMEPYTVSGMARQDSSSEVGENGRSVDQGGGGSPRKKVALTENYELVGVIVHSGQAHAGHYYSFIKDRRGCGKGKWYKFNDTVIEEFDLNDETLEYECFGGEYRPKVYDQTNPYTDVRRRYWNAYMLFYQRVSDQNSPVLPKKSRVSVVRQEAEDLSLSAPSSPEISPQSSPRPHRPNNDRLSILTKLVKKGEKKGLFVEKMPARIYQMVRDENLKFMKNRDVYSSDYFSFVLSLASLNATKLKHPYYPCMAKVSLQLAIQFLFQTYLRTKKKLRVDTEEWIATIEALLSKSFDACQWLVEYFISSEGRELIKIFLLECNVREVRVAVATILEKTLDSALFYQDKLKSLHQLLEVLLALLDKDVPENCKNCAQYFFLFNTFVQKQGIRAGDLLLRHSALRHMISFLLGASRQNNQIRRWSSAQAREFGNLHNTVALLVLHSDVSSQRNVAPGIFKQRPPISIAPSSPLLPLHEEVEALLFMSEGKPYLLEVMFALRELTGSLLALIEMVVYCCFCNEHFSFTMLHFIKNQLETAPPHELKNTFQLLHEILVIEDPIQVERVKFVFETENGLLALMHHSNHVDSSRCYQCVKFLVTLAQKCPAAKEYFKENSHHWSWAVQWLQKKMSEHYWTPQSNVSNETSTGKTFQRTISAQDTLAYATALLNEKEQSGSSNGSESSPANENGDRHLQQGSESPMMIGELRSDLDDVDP
Method in brief: as §1

[4] = target: T3, USP25 (UniProt Q9UHP3)
T3 sequence (whole entry): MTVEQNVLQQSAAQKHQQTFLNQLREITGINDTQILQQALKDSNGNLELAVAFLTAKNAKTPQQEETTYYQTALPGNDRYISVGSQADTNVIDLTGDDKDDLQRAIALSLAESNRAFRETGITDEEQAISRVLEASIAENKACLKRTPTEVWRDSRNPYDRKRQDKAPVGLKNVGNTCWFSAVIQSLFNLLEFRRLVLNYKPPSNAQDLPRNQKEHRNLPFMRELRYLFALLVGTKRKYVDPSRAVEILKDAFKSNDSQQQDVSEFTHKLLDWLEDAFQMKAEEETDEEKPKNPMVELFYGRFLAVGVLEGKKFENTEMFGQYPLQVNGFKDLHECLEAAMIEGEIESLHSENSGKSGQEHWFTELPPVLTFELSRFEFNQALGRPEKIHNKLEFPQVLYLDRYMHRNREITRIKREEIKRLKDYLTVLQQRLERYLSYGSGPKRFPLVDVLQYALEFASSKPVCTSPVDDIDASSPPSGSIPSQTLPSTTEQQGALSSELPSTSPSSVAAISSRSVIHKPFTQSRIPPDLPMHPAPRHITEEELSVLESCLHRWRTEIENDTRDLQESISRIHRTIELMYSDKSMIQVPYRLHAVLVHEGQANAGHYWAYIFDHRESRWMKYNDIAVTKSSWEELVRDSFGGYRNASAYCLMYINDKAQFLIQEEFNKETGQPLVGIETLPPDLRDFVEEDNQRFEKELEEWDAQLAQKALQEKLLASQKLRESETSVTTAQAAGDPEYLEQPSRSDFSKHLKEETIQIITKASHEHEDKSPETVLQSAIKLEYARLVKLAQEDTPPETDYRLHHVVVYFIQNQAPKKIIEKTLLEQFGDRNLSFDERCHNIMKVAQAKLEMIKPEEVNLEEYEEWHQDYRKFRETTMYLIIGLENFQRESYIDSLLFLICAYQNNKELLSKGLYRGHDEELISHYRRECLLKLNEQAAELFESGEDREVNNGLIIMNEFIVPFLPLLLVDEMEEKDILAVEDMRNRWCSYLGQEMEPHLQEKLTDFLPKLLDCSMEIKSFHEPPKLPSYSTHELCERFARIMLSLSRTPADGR
Method in brief: as §1

[5] = target: T4, USP28 (UniProt Q96RU2)
T4 sequence (whole entry): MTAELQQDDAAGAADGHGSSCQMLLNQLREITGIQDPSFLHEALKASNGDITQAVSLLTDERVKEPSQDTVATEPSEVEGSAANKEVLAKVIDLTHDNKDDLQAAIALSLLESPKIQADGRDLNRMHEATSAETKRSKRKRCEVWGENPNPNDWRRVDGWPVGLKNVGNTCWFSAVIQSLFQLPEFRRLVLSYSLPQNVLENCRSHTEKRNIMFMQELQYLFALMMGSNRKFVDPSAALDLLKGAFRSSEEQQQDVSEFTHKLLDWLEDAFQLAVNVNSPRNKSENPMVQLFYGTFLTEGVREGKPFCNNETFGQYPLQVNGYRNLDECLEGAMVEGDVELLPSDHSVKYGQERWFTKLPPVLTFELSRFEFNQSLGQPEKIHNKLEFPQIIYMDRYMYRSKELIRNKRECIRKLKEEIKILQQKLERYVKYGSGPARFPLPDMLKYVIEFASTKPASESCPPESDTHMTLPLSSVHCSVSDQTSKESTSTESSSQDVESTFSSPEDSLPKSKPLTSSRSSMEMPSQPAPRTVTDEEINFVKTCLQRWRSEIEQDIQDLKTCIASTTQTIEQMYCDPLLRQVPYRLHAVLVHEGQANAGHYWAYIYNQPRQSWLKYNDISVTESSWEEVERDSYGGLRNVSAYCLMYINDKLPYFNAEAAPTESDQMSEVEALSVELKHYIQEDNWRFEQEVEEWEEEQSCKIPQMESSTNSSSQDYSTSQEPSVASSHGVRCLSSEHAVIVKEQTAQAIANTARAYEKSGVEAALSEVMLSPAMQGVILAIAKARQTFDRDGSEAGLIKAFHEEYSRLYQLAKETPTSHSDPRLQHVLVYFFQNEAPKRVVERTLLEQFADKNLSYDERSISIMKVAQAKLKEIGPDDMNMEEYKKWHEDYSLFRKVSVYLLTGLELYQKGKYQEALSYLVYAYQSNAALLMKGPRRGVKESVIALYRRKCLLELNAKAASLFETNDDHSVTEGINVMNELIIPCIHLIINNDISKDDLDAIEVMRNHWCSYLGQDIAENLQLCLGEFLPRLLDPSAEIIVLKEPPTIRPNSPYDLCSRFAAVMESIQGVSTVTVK
Method in brief: as §1

Cl.O=C(CCl)NCCN1CCc2ccccc21
log2 ratio of Biotin-Ahx-Ub-VS probe labelling [1]: -0.976 | log2 ratio of Biotin-Ahx-Ub-VS probe labelling [2]: -1.07 (active) | log2 ratio of Biotin-Ahx-Ub-VS probe labelling [3]: -1.05 (active) | log2 ratio of Biotin-Ahx-Ub-VS probe labelling [4]: -0.576 | log2 ratio of Biotin-Ahx-Ub-VS probe labelling [5]: -1.11 (active)
